About 83,000 compounds went through this panel and 20% of them were active in at least one assay; those are over-represented in the sample as a whole.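 Interpretation: 100, growth as untreated; towards 0, rising growth inhibition; 0, no net growth; 0 to -100, cell death. Compounds scoring below 10 were considered active.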 Activity calls are given as the source filed them.
What was measured:
Test in all cases: NCI-60 one-dose screen, 48 h (100 = growth as untreated, 0 = no growth, -100 = all killed)
HCT-15 colon = details: 10 µM
HT29 colon = details: 10 µM
SNB-75 CNS = details: 10 µM
SNB-19 CNS = details: 10 µM
U251 CNS = details: 10 µM
SK-MEL-5 melanoma = details: 10 µM
UACC-62 melanoma = details: 10 µM unless noted
LOX IMVI melanoma = details: 10 µM
SK-MEL-28 melanoma = details: 10 µM
EKVX NSCLC = details: 10 µM
SN12C renal = details: 10 µM
UO-31 renal = details: 10 µM
TK-10 renal = details: 10 µM unless noted
ACHN renal = details: 10 µM
CAKI-1 renal = details: 10 µM
A498 renal = details: 10 µM
CCRF-CEM leukemia = details: 10 µM
MOLT-4 leukemia = details: 10 µM
SK-MEL-2 melanoma = details: 10 µM
PC-3 prostate = details: 10 µM

Measured: growth

Cc1cc(C)cc(NCCC#N)c1
inactive: HCT-15 colon 106% | HT29 colon 105% | SNB-75 CNS 94.6% | SNB-19 CNS 96.5% | U251 CNS 105% | SK-MEL-5 melanoma 107% | UACC-62 melanoma 105% | LOX IMVI melanoma 105% | SK-MEL-28 melanoma 108% | EKVX NSCLC 103% | SN12C renal 110% | UO-31 renal 96.5% | TK-10 renal 129% | ACHN renal 107% | CAKI-1 renal 107% | A498 renal 111% | CCRF-CEM leukemia 96.8% | MOLT-4 leukemia 91.4%

C[C@]12CC[C@@H]3c4ccc(OCC(=O)O)cc4CC[C@H]3[C@@H]1CCC2=O
inactive: HCT-15 colon 106% | HT29 colon 104% | SNB-75 CNS 83.5% | SNB-19 CNS 103% | U251 CNS 104% | SK-MEL-5 melanoma 99.9% | UACC-62 melanoma 96.5% | LOX IMVI melanoma 86% | SK-MEL-28 melanoma 118% | SK-MEL-2 melanoma 105% | EKVX NSCLC 117% | SN12C renal 102% | UO-31 renal 86.1% | TK-10 renal 103% | ACHN renal 96.9% | CAKI-1 renal 113% | A498 renal 78.1% | CCRF-CEM leukemia 116% | MOLT-4 leukemia 86.2%

CC(=O)c1ccc(C(C)(C)C)cc1
inactive: HCT-15 colon 101% | HT29 colon 96.7% | SNB-75 CNS 97.7% | SNB-19 CNS 95.6% | U251 CNS 99.6% | SK-MEL-5 melanoma 101% | UACC-62 melanoma 91.1% | LOX IMVI melanoma 98.5% | SK-MEL-28 melanoma 120% | SK-MEL-2 melanoma 102% | EKVX NSCLC 106% | SN12C renal 97% | UO-31 renal 82.7% | TK-10 renal 105% | ACHN renal 97.7% | CAKI-1 renal 92.7% | A498 renal 123% | CCRF-CEM leukemia 88.4% | MOLT-4 leukemia 98.9%

O=C(O)c1ccc(S(=O)(=O)O)cc1
inactive: HCT-15 colon 102% | HT29 colon 107% | SNB-75 CNS 94.9% | SNB-19 CNS 106% | U251 CNS 103% | SK-MEL-5 melanoma 110% | UACC-62 melanoma 102% | LOX IMVI melanoma 97.3% | SK-MEL-28 melanoma 109% | EKVX NSCLC 104% | SN12C renal 95.2% | TK-10 renal 116% | CAKI-1 renal 79% | A498 renal 122% | CCRF-CEM leukemia 106% | MOLT-4 leukemia 118%

O=[N+]([O-])c1ccc(Cl)c(S(=O)(=O)O)c1
inactive: HCT-15 colon 96.6% | HT29 colon 138% | SNB-75 CNS 85.8% | SNB-19 CNS 106% | U251 CNS 111% | PC-3 prostate 108% | UACC-62 melanoma 105% | LOX IMVI melanoma 102% | SK-MEL-28 melanoma 111% | EKVX NSCLC 111% | SN12C renal 103% | UO-31 renal 89.3% | TK-10 renal 136% | ACHN renal 101% | A498 renal 113% | CCRF-CEM leukemia 81.3% | MOLT-4 leukemia 89.7%

OCc1cccc2ccccc12
inactive: HCT-15 colon 101% | HT29 colon 114% | SNB-75 CNS 86.3% | SNB-19 CNS 113% | U251 CNS 108% | SK-MEL-5 melanoma 118% | UACC-62 melanoma 112% | LOX IMVI melanoma 102% | SK-MEL-28 melanoma 111% | EKVX NSCLC 119% | SN12C renal 108% | UO-31 renal 95.5% | TK-10 renal 100% | ACHN renal 98.6% | CAKI-1 renal 110% | A498 renal 109% | MOLT-4 leukemia 97.5%

CN(C)c1ccc(CNC(C(=O)c2ccccc2)c2ccccc2)cc1 (stereo not drawn)
inactive: HCT-15 colon 96.9% | HT29 colon 82.6% | SNB-75 CNS 90.4% | SNB-19 CNS 107% | U251 CNS 94.1% | SK-MEL-5 melanoma 56.2% | UACC-62 melanoma 99.2% | LOX IMVI melanoma 95.1% | SK-MEL-28 melanoma 94.2% | SK-MEL-2 melanoma 74.5% | EKVX NSCLC 101% | SN12C renal 115% | UO-31 renal 102% | TK-10 renal 112% | ACHN renal 101% | CAKI-1 renal 102% | CCRF-CEM leukemia 90.9% | MOLT-4 leukemia 94.9%
active: A498 renal 8.44%

COc1cccc(/C=N/NC(=S)NC2CC3CCC2C3)c1O (stereo not drawn)
inactive: HCT-15 colon 26.8% | HT29 colon 93.6% | SNB-19 CNS 72.4% | U251 CNS 42.2% | PC-3 prostate 64.8% | UACC-62 melanoma 67.7% | LOX IMVI melanoma 44.2% | SK-MEL-28 melanoma 67.6% | SK-MEL-2 melanoma 69% | SN12C renal 57.9% | UO-31 renal 21.8% | TK-10 renal 88.3% | ACHN renal 32.1% | CAKI-1 renal 38.2% | A498 renal 51.9% | CCRF-CEM leukemia 29.1% | MOLT-4 leukemia 44.8%
active: SNB-75 CNS 5.33%
